Results published in the supplement of paper PMC10849652.
The full data set covers some 7,900 targets. This sample favours those with a hit. About 0.6% of all pairs of compound and target were hits.

What follows are targets tested with COC1=CC=C(C=C1)CN2C=CC3=C2C=C(C=C3)C(=O)NO (assay: log2 fold change, soluble protein after heating vs DMSO (PISA); higher = thermal stabilisation; K562 cells, 10 uM, 30 min; active = over 0.2 and 3.5 SD of the protein, either way, in both replicates (recomputed)).
Procedure, shortened: (§1)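 Quantification of soluble protein used TMTpro 16plex LC-MS/MS, with channel sums equalised. Samples were the supernatant after 21,000xg for 90 min of pooled aliquots from K562 cells (2×10^6 cells/mL) treated with 10 μM compound for 30 min, heated for 3 min over 48°C-58°C, and extracted in PBS with 0.5% NP-40 at 4°C. Values, from duplicates, describe thermal stability against control samples on a log2 fold-change scale.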

UniProt Q8NEZ4, sequence (Q8NEZ4 whole entry, looked up): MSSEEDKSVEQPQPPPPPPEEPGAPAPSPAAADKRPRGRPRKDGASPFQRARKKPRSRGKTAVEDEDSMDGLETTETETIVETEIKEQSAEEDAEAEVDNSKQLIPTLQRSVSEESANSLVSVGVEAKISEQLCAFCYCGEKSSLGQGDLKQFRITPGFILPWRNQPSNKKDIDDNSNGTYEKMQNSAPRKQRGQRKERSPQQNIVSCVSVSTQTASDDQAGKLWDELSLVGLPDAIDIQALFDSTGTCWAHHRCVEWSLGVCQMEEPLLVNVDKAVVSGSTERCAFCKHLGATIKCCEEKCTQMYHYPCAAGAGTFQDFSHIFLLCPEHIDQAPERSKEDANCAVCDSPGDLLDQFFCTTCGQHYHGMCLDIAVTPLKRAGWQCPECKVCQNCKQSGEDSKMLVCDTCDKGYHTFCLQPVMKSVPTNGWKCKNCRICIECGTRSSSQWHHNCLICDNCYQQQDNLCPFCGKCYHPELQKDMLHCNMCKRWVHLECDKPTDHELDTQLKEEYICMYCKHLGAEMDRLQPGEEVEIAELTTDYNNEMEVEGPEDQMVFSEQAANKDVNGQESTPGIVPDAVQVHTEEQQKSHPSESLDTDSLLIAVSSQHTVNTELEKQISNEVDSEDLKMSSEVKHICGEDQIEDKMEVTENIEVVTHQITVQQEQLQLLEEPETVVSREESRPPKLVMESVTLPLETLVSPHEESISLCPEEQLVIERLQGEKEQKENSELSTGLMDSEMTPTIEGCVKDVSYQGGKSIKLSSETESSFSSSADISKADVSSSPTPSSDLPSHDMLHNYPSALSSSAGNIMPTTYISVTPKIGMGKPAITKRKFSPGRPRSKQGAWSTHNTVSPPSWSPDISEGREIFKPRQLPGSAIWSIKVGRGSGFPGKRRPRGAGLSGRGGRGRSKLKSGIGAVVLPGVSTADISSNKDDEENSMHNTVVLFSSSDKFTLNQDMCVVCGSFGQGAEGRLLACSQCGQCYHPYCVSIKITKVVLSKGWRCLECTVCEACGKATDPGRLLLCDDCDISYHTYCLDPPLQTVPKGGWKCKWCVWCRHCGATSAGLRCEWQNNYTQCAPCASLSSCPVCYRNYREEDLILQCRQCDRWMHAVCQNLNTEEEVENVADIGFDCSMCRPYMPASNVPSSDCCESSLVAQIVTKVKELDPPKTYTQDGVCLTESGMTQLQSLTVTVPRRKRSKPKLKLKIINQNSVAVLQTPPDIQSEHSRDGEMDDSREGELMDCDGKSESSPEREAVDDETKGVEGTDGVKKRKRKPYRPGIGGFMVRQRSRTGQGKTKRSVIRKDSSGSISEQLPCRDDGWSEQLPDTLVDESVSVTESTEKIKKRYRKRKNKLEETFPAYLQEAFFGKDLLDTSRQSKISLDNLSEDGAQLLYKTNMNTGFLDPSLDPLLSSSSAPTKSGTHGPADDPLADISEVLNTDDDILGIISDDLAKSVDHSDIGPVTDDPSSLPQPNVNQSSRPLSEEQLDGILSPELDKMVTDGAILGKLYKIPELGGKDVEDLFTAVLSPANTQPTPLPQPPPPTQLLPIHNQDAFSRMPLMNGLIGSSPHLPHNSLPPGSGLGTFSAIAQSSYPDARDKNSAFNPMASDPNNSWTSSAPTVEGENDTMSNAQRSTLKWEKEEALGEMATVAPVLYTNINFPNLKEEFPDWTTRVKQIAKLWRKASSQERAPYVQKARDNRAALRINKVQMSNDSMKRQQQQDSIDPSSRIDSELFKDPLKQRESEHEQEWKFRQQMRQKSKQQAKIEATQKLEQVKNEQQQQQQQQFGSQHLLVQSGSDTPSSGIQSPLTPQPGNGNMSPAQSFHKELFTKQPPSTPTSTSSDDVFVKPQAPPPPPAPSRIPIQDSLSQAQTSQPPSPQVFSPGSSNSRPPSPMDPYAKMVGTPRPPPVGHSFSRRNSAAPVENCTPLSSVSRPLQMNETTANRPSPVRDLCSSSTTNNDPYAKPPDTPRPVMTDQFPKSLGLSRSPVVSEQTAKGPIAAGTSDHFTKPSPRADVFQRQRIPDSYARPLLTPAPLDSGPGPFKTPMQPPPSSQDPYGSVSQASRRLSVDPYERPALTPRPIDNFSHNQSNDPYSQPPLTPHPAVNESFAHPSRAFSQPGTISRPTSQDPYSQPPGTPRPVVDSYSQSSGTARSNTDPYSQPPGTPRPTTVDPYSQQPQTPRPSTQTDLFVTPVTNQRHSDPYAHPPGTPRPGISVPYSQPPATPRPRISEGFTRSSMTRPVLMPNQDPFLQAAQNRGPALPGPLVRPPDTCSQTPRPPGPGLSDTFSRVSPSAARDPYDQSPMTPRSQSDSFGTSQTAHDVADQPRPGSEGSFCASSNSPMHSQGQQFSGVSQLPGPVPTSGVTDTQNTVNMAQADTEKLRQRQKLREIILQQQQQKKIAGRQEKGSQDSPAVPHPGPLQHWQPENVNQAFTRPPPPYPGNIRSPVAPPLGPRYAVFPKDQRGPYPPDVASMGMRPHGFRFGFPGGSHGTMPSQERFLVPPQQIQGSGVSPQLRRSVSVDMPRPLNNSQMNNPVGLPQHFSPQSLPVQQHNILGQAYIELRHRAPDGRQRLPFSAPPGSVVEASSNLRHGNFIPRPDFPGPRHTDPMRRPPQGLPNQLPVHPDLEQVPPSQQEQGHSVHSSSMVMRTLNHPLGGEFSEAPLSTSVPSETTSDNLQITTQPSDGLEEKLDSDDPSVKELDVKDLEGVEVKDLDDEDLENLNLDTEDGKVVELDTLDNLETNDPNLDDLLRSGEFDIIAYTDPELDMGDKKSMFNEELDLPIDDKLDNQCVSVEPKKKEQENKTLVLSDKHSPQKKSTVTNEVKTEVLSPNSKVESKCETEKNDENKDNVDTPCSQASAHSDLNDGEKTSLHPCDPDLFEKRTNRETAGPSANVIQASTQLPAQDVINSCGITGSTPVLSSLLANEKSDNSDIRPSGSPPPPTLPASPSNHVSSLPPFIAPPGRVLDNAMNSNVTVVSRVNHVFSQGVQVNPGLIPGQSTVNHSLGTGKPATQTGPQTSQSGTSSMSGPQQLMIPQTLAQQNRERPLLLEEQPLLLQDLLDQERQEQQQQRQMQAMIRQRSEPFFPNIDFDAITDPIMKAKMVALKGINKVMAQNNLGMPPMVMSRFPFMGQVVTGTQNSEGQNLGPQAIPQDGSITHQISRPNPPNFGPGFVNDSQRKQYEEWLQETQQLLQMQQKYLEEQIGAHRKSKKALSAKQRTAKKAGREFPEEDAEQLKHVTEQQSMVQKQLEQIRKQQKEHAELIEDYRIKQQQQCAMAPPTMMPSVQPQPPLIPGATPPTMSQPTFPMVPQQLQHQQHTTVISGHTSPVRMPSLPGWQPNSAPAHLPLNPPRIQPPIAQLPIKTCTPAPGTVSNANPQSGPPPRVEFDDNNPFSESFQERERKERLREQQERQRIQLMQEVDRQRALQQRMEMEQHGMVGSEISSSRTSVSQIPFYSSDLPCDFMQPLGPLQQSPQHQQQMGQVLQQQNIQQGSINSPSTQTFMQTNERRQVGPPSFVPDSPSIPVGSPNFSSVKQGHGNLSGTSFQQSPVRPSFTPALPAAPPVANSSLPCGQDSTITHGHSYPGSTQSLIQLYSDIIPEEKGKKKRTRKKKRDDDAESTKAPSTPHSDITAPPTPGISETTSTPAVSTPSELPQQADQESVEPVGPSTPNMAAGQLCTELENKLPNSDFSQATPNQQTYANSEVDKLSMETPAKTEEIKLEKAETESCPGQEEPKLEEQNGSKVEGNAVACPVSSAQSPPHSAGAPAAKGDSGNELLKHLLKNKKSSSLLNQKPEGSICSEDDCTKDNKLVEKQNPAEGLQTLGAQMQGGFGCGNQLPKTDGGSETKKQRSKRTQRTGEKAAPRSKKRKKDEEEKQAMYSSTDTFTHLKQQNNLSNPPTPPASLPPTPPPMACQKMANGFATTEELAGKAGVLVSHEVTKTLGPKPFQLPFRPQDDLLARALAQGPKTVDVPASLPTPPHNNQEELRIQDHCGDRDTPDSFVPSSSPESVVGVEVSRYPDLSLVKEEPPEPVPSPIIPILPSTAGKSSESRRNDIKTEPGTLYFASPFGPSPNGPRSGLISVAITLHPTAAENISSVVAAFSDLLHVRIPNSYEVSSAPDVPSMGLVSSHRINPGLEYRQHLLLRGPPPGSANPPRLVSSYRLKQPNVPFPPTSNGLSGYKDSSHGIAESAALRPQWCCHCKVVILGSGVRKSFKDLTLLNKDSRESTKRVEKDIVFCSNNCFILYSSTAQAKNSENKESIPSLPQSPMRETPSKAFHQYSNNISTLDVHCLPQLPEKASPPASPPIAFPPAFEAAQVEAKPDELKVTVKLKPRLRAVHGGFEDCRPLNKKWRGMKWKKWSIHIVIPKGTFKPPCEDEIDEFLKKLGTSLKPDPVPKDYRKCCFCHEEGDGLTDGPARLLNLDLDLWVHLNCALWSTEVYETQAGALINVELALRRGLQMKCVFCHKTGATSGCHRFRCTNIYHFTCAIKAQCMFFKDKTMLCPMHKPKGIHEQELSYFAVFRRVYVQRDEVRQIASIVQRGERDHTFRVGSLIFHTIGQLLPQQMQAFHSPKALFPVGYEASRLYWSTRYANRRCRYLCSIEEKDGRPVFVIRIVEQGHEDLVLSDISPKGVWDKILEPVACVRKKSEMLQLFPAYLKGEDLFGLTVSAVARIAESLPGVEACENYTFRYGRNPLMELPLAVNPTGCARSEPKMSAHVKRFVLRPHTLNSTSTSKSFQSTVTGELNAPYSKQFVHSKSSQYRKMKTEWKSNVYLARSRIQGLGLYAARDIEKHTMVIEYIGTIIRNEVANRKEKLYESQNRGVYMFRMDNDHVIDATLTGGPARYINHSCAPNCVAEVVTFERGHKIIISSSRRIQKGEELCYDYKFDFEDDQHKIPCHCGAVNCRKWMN
UniProt Q9NQX7, sequence (Q9NQX7 whole entry, looked up): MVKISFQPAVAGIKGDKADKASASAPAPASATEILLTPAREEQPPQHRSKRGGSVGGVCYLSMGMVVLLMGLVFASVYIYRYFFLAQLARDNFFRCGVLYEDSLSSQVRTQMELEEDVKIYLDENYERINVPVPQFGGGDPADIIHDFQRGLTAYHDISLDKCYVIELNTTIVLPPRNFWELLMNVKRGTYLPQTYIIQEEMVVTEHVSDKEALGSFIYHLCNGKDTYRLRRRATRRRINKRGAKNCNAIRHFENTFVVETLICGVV

log2 fold change, inactive:
MAPK11 (UniProt Q15759) -0.126
MGRN1 isoform 2 (UniProt O60291) -0.015
ITPRID2 (UniProt P28290) 0
MAPRE3 isoform 2 (UniProt Q9UPY8) 0.192
LRRFIP1 isoform 4 (UniProt Q32MZ4) -0.061
IKZF1 (UniProt R9R4D9) -0.167
KIZ (UniProt Q2M2Z5) -0.008
ING5 (UniProt Q8WYH8) 0.208
MAGEA8 (UniProt P43361) 0.061
MAPK7 (UniProt Q13164) -0.066

The targets below were run with CON(C)C(=O)N1N=C(c2cc(F)ccc2F)S[C@@]1(CCCN)c1ccccc1 [filanesib] in the same assay as above.
Procedure, shortened: as §1

log2 fold change, inactive:
MARCHF3 (UniProt Q86UD3) -0.272
ITM2C (UniProt Q9NQX7) -0.275
MFSD12 isoform 3 (UniProt Q6NUT3) -0.197
MAP4 isoform 5 (UniProt P27816) -0.039
MAP4K4 isoform 6 (UniProt O95819) -0.018
LSR (UniProt M0QZL9) 0.168
KLHL18 (UniProt O94889) 0
KMT2C isoform 3 (UniProt Q8NEZ4) 0.029
MAGED1 isoform 2 (UniProt Q9Y5V3) 0.264
LSR isoform 3 (UniProt Q86X29) 0.188
LPIN3 isoform 2 (UniProt Q9BQK8) 0.006
LAPTM4B (UniProt Q86VI4) 0.186
KIF13A isoform 4 (UniProt Q9H1H9) -0.684
IKZF1 isoform 2 (UniProt Q13422) -0.075
IP6K1 (UniProt Q92551) 0.037
MFAP3 (UniProt P55082) -0.092
MFSD1 isoform 6 (UniProt Q9H3U5) -0.123

log2 fold change, active:
LMBRD1 (UniProt Q9NUN5) -0.39
KMT5A (UniProt Q9NQR1) 0.976

The targets below were run with CO[C@H]1C[C@@H]2CC[C@@H](C)[C@@](O)(O2)C(=O)C(=O)N2CCCC[C@H]2C(=O)O[C@H]([C@H](C)C[C@@H]2CC[C@H](n3cnnn3)[C@H](OC)C2)CC(=O)[C@H](C)/C=C(\C)[C@@H](O)[C@@H](OC)C(=O)[C@H](C)C[C@H](C)/C=C/C=C/C=C/1C [zotarolimus] in the same assay as above.
Procedure, shortened: as §1

log2 fold change, inactive:
ITM2C (UniProt Q9NQX7) -0.047
MGRN1 isoform 2 (UniProt O60291) -0.017
MFSD12 isoform 3 (UniProt Q6NUT3) 0.024
MAP4K4 isoform 6 (UniProt O95819) -0.162
MAPRE3 isoform 2 (UniProt Q9UPY8) 0.008
LRRFIP1 isoform 4 (UniProt Q32MZ4) 0.202
KLHL18 (UniProt O94889) 0.022
KMT2C isoform 3 (UniProt Q8NEZ4) -0.028
LEPROT (UniProt O15243) -0.056
IKZF1 (UniProt R9R4D9) -0.192
MAGED1 isoform 2 (UniProt Q9Y5V3) 0.001
LMBRD1 (UniProt Q9NUN5) 0.049
LSR isoform 3 (UniProt Q86X29) 0.115
LPIN3 isoform 2 (UniProt Q9BQK8) 0.011
KIF13A isoform 4 (UniProt Q9H1H9) 0.03
KIZ (UniProt Q2M2Z5) 0.269
ING5 (UniProt Q8WYH8) 0.014
MAGEA8 (UniProt P43361) 0.108
IKZF1 isoform 2 (UniProt Q13422) 0.1
IP6K1 (UniProt Q92551) 0.151
KXD1 (UniProt Q9BQD3) 0.073
MFSD1 isoform 6 (UniProt Q9H3U5) -0.108

log2 fold change, active:
IGFBP6 (UniProt P24592) -1.03
